miR122 inh: miR-122 suppressors via Renilla sensor increase, primary screen, cell-based, Huh7 psiCHECK-miR122, Renilla luciferase, single point; 48 h; activation, % at 12.5 µM; 340,000 compounds, 0.14% hits; AID 623901, 2012;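 active = mean activation of 30% or more, with every replicate also reaching 30%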;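 note: 0% = median of neutral control wells and 100% = median of positive control wells; higher luciferase signal means stronger suppression of miR-122 activity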
* marks the source's active call; other numbers are inactive results. Shown is part of a subset that was picked to be rich in hits.

SMILES	miR122 inh
C[C@H](O)C#Cc1ccc2c(c1)O[C@@H](CN(C)C)[C@@H](C)CN([C@H](C)CO)S2(=O)=O	3
CC(C)CC#Cc1ccc2c(c1)O[C@H](CN(C)C(=O)C1CCOCC1)[C@H](C)CN([C@@H](C)CO)S2(=O)=O	23
C[C@H]1CN([C@@H](C)CO)S(=O)(=O)c2ccc(C#CC3CC3)cc2O[C@H]1CN(C)C(=O)C1CC1	-14
Cc1ccc(S(=O)(=O)N(C)C[C@@H]2Oc3cc(C#CC4CCCC4)ccc3S(=O)(=O)N([C@H](C)CO)C[C@H]2C)cc1	-3
C[C@@H]1CN([C@@H](C)CO)C(=O)c2cc(C#CC3(O)CCCC3)cnc2O[C@@H]1CN(C)C(=O)C1CCCCC1	2
O=C(c1cccc(F)c1)N1C[C@H]2[C@@H](c3ccccc31)[C@@H](CO)N2C(=O)c1ccc(F)cc1	-192
O=S(=O)(Nc1ccccc1)c1ccc(Oc2ncc(C(F)(F)F)cc2Cl)cc1	-94
CCS(=O)(=O)Nc1ccc2c(c1)C(=O)N(C)C[C@@H](OC)[C@@H](C)CN[C@H](C)CO2	-1
C[C@@H]1CCCCO[C@@H](CN(C)CC2CCCCC2)[C@@H](C)CN([C@H](C)CO)C(=O)c2cc(NC(=O)CCC(F)(F)F)ccc2O1	-104
CCC(=O)Nc1ccc2c(c1)C(=O)N(C)C[C@@H](OC)[C@H](C)CN(C(C)=O)[C@H](C)CO2	-4
COCC(=O)N(C)C[C@H]1Oc2cc(-c3cccc(F)c3)ccc2S(=O)(=O)N([C@H](C)CO)C[C@H]1C	14
C[C@@H]1CN([C@H](C)CO)C(=O)c2cc(/C=C/c3ccccc3)cnc2O[C@H]1CN(C)Cc1ccccc1F	-31
CCCNC(=O)N(C)C[C@@H]1Oc2ncc(C#C[C@H](C)O)cc2C(=O)N([C@@H](C)CO)C[C@@H]1C	-2
C[C@H](CO)N1C[C@H](C)[C@H](CN(C)S(=O)(=O)c2ccccc2)Oc2ncc(C#CC3(O)CCCC3)cc2C1=O	4
CC(=O)C1=C(c2ccc(Br)cc2)C(=O)c2ccccc2C1=O	76*
CCCCCCNS(=O)(=O)c1ccc(Cl)s1	-209
C[C@@H]1CN([C@H](C)CO)S(=O)(=O)c2ccc(Br)cc2O[C@H]1CN(C)C(=O)CC1CC1	-15
CCC(=O)Nc1ccc2c(c1)C(=O)N(C)C[C@@H](OC)[C@@H](C)CN(Cc1ccccc1OC)[C@@H](C)CO2	-6
COc1ccc(CN(C)C[C@@H]2OCCCC[C@H](C)Oc3ccc(NC(=O)Nc4ccc(C(F)(F)F)cc4)cc3C(=O)N([C@H](C)CO)C[C@@H]2C)cc1	31*
CO[C@H]1CN(C)C(=O)c2cc(NS(=O)(=O)CC(F)(F)F)ccc2OC[C@H](C)N(C)C[C@H]1C	-2
CC(C)C#Cc1cnc2c(c1)C(=O)N([C@@H](C)CO)C[C@H](C)[C@H](CN(C)Cc1ccccn1)O2	3
C[C@H]1CN([C@@H](C)CO)S(=O)(=O)c2ccc(C#Cc3ccccn3)cc2O[C@H]1CN(C)Cc1cccc(F)c1	1
COc1cccc(NC(=O)N(C)C[C@H]2Oc3ncc(C#Cc4cccnc4)cc3C(=O)N([C@H](C)CO)C[C@@H]2C)c1	-6
C[C@H](CO)N1C[C@H](C)[C@H](CN(C)C(=O)C2CCCCC2)Oc2ncc(C#CC3(O)CCCC3)cc2C1=O	1
COC(=O)C[C@H]1CC[C@H]2[C@H](COc3ccc(NS(=O)(=O)c4ccc(F)cc4)cc3C(=O)N2C)O1	37*
SMILES	miR122 inh
CCCC(=O)Nc1ccc2c(c1)C(=O)N(C)C[C@@H](OC)[C@H](C)CN[C@@H](C)CO2	-1
C[C@H]1CN([C@@H](C)CO)C(=O)c2cc(C#CC3CC3)cnc2O[C@@H]1CN(C)Cc1ccncc1	0
C[C@H]1CN([C@@H](C)CO)C(=O)c2cc(-c3ccccc3)cnc2O[C@@H]1CN(C)C(=O)Nc1ccc2c(c1)OCO2	1
Cc1ccc(S(=O)(=O)N(C)C[C@@H]2Oc3ccc(NC(=O)Nc4ccc5c(c4)OCO5)cc3CC(=O)N([C@@H](C)CO)C[C@@H]2C)cc1	-113
COc1cccc(-c2cnc3c(c2)C(=O)N([C@H](C)CO)C[C@H](C)[C@H](CN(C)C(=O)Nc2ccccc2F)O3)c1	2
C[C@@H]1CN([C@@H](C)CO)S(=O)(=O)c2ccc(C#CC3CC3)cc2O[C@@H]1CN(C)C(=O)c1cccc(F)c1	42*
C[C@@H]1CN([C@@H](C)CO)S(=O)(=O)c2ccc(C#Cc3ccccc3)cc2O[C@H]1CN(C)C(=O)Nc1ccccc1	0
COCC(=O)N(C)C[C@H]1Oc2cc(-c3cccc(F)c3)ccc2S(=O)(=O)N([C@@H](C)CO)C[C@@H]1C	-6
